T cruzi growth-1 – inhibitors of T. cruzi proliferation. T. cruzi beta-gal in NIH3T3, GalScreen luminescence, 90 h. inhibition, % at 8.34 µM. hit rate 5.9% among 77,000;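 active means mean inhibition above about 93%, with at least 55% of replicates each passing it, limit read from the data, passing the limit was not always enough; inconclusive means only one of those two conditions holds; inactive means neither condition holds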
C diff HTS – blocks growth of Clostridium difficile; AID 1259249; hit rate 0.25% among 86,000; Clostridium difficile clinical isolate growth, OD600, 24 h; stronger effect = lower value; growth activity, negative = inhibition, % at 16 µg/mL (by protocol);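 active means mean growth activity at or below -80% and every replicate also at or below -80%; inconclusive means mean at or below -80% but some replicate above -80%; inactive means mean growth activity above -80%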;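 further: 0% = DMSO wells and -100% = levofloxacin 16 µg/mL wells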
Pf Dd2 growth – inhibitors of Plasmodium falciparum Dd2 growth; P. falciparum Dd2 growth, SYBR Green, 72 h; stronger effect = lower value; activity change, % at 10 µM; hit rate 2.3% among 94,000; in the data active means activity change below about -80%; inconclusive means no clear call, values can overlap the other calls
T cruzi growth-2 – blocks T. cruzi growth in NIH3T3 host cells; shares compounds with T cruzi growth-1; T. cruzi beta-gal in NIH3T3, GalScreen luminescence, 90 h; inhibition, % at 8.35 µM; hit rate 72% among 5,600;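 active means mean replicate inhibition above about 95% and at least 55% of replicates individually reaching it, limit read from the data; inconclusive means only one of the two criteria is met; inactive means neither criterion is met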
T cruzi growth-3 – blocks T. cruzi growth in NIH3T3 host cells | shares compounds with T cruzi growth-1 | T. cruzi beta-gal in NIH3T3, GalScreen luminescence, 90 h | inhibition, % at 2.09 µM | hit rate 21% among 5,600 | AID 651740;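 active means mean inhibition above about 95%, with at least 55% of replicates also reaching it, limit read from the data; inconclusive means meets just one of the two conditions; inactive means meets neither condition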;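 further: plate controls were neutral control median for no effect and positive control median for full effect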
NIH3T3 tox – NIH/3T3 (mouse) viability loss. shares compounds with T cruzi growth-1. NIH/3T3 viability, CellTiter-Glo ATP luminescence, 90 h. cytotoxicity (signal decrease), % at 8.35 µM. hit rate 14% among 5,600;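 active means mean signal decrease across replicates above about 35% based on untreated-well scatter, with enough replicates individually passing, limit read from the data; inconclusive means no rule stated though some were filed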;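 further: 0% = median of neutral control wells and 100% = median of positive control wells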
3T3 cytotox 2 – cytotoxicity in mouse NIH/3T3 fibroblasts; shares compounds with T cruzi growth-1; NIH/3T3 viability, CellTiter-Glo ATP luminescence, 90 h; inhibition, % at 24.9 µM; AID 651744; hit rate 56% among 5,600;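 active means mean loss of cell viability signal at or above a set limit, and enough replicates individually reaching it; inconclusive means meets only the mean limit or only the replicate share; inactive means meets neither condition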;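 further: 0% = median of neutral control wells and 100% = median of positive control wells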
* = called active by the depositor; ? = inconclusive; / = no result given; ! = not active in a repeat. Hits are enriched below; roughly 6.7% of the tested compounds scored in any of these assays.

SMILES	T cruzi growth-1	C diff HTS	Pf Dd2 growth	T cruzi growth-2	T cruzi growth-3	NIH3T3 tox	3T3 cytotox 2
Cc1noc(C)c1S(=O)(=O)N(C)C[C@H]1OCCCC[C@@H](C)Oc2ccc(NS(=O)(=O)c3ccc(Cl)cc3)cc2C(=O)N([C@H](C)CO)C[C@@H]1C	53	-2	-42	/	/	/	/
COc1ccc(NC(=O)Nc2ccc3c(c2)C(=O)N([C@H](C)CO)C[C@H](C)[C@H](CN(C)C(=O)Nc2ccc(C(F)(F)F)cc2)OCCCC[C@@H](C)O3)cc1	/	0	-27	/	/	/	/
C[C@@H]1CCCCO[C@H](CN(C)Cc2ccccc2)[C@H](C)CN([C@@H](C)CO)C(=O)c2cc(NC(=O)NC3CCCCC3)ccc2O1	?	-4	-28	100*	15	1	100*
COc1cccc(CNC(=O)[C@H]2[C@H](CO)[C@H]3Cn4c(ccc(-c5cncnc5)c4=O)[C@@H]2N3C(C)=O)c1	26	-4	/	/	/	/	/
C[C@H](CO)N1C[C@H](C)[C@H](CN(C)Cc2ccc(C(F)(F)F)cc2)Oc2c(NC(=O)Nc3ccc(C(F)(F)F)cc3)cccc2C1=O	101*	30	12	?	77	-4	75*
C/C=C/c1cnc2c(c1)C(=O)N([C@@H](C)CO)C[C@H](C)[C@H](CN(C)Cc1ccc3c(c1)OCO3)O2	/	-2	-3	/	/	/	/
Cc1cccc(CN(C)C[C@@H]2Oc3ncc(-c4cc5ccccc5o4)cc3C(=O)N([C@H](C)CO)C[C@@H]2C)c1	99*	21	-63	106*	77	44*	104*
C[C@@H]1CN([C@@H](C)CO)C(=O)c2cc(N(C)C)ccc2O[C@@H](C)CCCCO[C@@H]1CN(C)S(=O)(=O)c1cccs1	106*!	2	-16	20	14	-18	-18
C[C@@H]1CCCCO[C@@H](CN(C)CC2CC2)[C@H](C)CN([C@@H](C)CO)C(=O)c2cc(NC(=O)CCCN(C)C)ccc2O1	/	9	31	/	/	/	/
C[C@H]1CN([C@@H](C)CO)S(=O)(=O)c2ccc(C#Cc3ccncc3)cc2O[C@@H]1CN(C)C	-6	5	-63	/	/	/	/
C[C@H](CO)N1C[C@H](C)[C@H](CN(C)Cc2ccc3c(c2)OCO3)Oc2ccc(NS(=O)(=O)c3ccc(F)cc3)cc2C1=O	-16	2	-10	/	/	/	/
CN(C)C(=O)c1cccc(-c2ccc([C@H]3[C@H](CO)N4CCCCN(C(=O)C5CCCC5)C[C@@H]34)cc2)c1	?	-9	19	99*	94	-6	21
C[C@@H]1CN([C@@H](C)CO)C(=O)CCCn2cc(nn2)CO[C@H]1CN(C)Cc1ccccc1	121*	6	13	-101	-67	-24	-13
Cc1ccc(S(=O)(=O)N[C@H]2CC[C@@H](CCNC(=O)C3CCC3)O[C@H]2CO)cc1	/	-2	-7	/	/	/	/
Cc1cccc(S(=O)(=O)N2CCCCN3[C@@H](CO)[C@@H](c4ccc(C#CC5CC5)cc4)[C@@H]3C2)c1	65	43	?	/	/	/	/
CN(C)C(=O)c1ccc(-c2ccc([C@H]3[C@@H](C#N)N(C(=O)C4CCC4)[C@@H]3CO)cc2)cc1	20	5	-15	/	/	/	/
O=C(C[C@@H]1C=C[C@H](NS(=O)(=O)c2ccccc2)[C@@H](CO)O1)N1CCN(c2ccccc2)CC1	/	-3	33	/	/	/	/
C[C@@H]1CCCCO[C@H](CN(C)CC2CCCCC2)[C@H](C)CN([C@@H](C)CO)C(=O)c2cc(NC(=O)Nc3ccc(C(F)(F)F)cc3)ccc2O1	?	-103*	-87*	97*	110*	121*	104*
C[C@@H]1CN([C@@H](C)CO)S(=O)(=O)c2ccc(/C=C/c3ccccc3)cc2O[C@@H]1CN(C)C(=O)Nc1ccc(F)cc1	123*	-2	-89*	102*	104*	32	48*
C[C@H]1CN([C@@H](C)CO)S(=O)(=O)c2ccc(-c3ccncc3)cc2O[C@H]1CN(C)Cc1ccc(Oc2ccccc2)cc1	124	31	-73	/	/	/	/
O=C(C[C@H]1CC[C@H]2[C@@H](COC[C@@H](O)CN2C(=O)Nc2ccc(Cl)c(Cl)c2)O1)NCc1ccc(Cl)cc1	88	-69	1	/	/	/	/
C[C@@H](NC(=O)C[C@H]1CC[C@H]2[C@@H](COC[C@H](O)CN2Cc2ccc(C(F)(F)F)cc2)O1)c1ccccc1	73	2	4	/	/	/	/
CN(C)C(=O)C[C@H]1CC[C@@H]2[C@H](COC[C@@H](O)CN2CC2CC2)O1	9	/	11	/	/	/	/
O=C(CCN1CCCCC1)NCC[C@@H]1CC[C@@H](NC(=O)C2CCOCC2)[C@H](CO)O1	-56	-4	22	/	/	/	/
C[C@@H]1CN([C@H](C)CO)S(=O)(=O)c2ccc(Br)cc2O[C@H]1CN(C)C(=O)C1CCCCC1	100*!	-3	-23	34	0	10	48*
SMILES	T cruzi growth-1	C diff HTS	Pf Dd2 growth	T cruzi growth-2	T cruzi growth-3	NIH3T3 tox	3T3 cytotox 2
COc1ccc2c3c(n(C)c2c1)[C@@H](CO)N(C(=O)C1CCCC1)CC31CCN(Cc2cccc(F)c2)CC1	/	0	-67	/	/	/	/
CCCNC(=O)N1[C@H](CO)[C@H](c2ccccc2)[C@@H]1C#N	21	-3	35	/	/	/	/
C[C@H](NC(=O)C[C@@H]1C[C@H]2c3cc(NC(=O)CN(C)C)ccc3O[C@H]2[C@H](CO)O1)c1ccccc1	3	1	2	/	/	/	/
CNC[C@@H]1Oc2c(NC(=O)c3ccncc3)cccc2C(=O)N([C@H](C)CO)C[C@H]1C	16	1	12	/	/	/	/
CC(C)NC(=O)N(C)C[C@@H]1Oc2cc(C#Cc3ccccn3)ccc2S(=O)(=O)N([C@H](C)CO)C[C@@H]1C	5	-1	-41	/	/	/	/
COc1ccc(S(=O)(=O)N(C)C[C@H]2OCCCC[C@@H](C)Oc3ccc(NC(=O)Nc4ccc(F)cc4)cc3C(=O)N([C@@H](C)CO)C[C@H]2C)cc1	104	3	-76	/	/	/	/
CCC(=O)N(C)C[C@@H]1Oc2cc(C#CC3CCCCC3)ccc2S(=O)(=O)N([C@@H](C)CO)C[C@@H]1C	?	-3	-74	100*	86	24	106*
C[C@@H]1CN([C@@H](C)CO)C(=O)c2cc(NS(=O)(=O)c3cccs3)ccc2O[C@@H](C)CCCCO[C@H]1CN(C)S(=O)(=O)c1ccc(Cl)cc1	93	-1	/	/	/	/	/
COc1ccc2c3c(n(C)c2c1)[C@@H](CO)N(CC1CC1)CC31CCN(C(=O)Nc2ccccc2)CC1	/	-1	-73	/	/	/	/
C[C@H](CO)N1C[C@H](C)[C@H](CN(C)C(=O)C2CCCCC2)OCCCC[C@H](C)Oc2ccc(NC(=O)Nc3ccc(C(F)(F)F)cc3)cc2C1=O	100	-1	-24	/	/	/	/
CC(C)NC(=O)Nc1ccc2c(c1)C(=O)N([C@@H](C)CO)C[C@@H](C)[C@H](CN(C)Cc1ccccc1)OCCCC[C@H](C)O2	102*!	2	-36	64	-3	-18	12
CC(=O)N1[C@@H](CO)[C@@H](c2ccccc2)[C@@H]1CN(CC1CCC1)C(=O)CN(C)C	98*	5	-6	30	-18	8	22

Screening results: PubChem, Broad Institute
